The results in this text go back to ChEMBL document CHEMBL3988442, “University of Dundee, Small-Polar-MMV Screening Library” (2021).

For some assays here: Entries with a potency or affinity are not part of this list.

Parameters in all cases: scale not given: direction of the effect not stated beside the values
For test [1], the target named is Protein translocase subunit SecA (Escherichia coli (strain K12)) (UniProt P10408). The test can be described thus: Assay to Identify E. coli SecA ATPase Inhibitors. The note with it: 30 µM. It counts as functional.
For test [2], the target named is T1, Ubiquitin-activating enzyme e1, putative (Leishmania donovani (strain BPK282A1)) (UniProt E9BSI1).
T1 sequence (whole entry): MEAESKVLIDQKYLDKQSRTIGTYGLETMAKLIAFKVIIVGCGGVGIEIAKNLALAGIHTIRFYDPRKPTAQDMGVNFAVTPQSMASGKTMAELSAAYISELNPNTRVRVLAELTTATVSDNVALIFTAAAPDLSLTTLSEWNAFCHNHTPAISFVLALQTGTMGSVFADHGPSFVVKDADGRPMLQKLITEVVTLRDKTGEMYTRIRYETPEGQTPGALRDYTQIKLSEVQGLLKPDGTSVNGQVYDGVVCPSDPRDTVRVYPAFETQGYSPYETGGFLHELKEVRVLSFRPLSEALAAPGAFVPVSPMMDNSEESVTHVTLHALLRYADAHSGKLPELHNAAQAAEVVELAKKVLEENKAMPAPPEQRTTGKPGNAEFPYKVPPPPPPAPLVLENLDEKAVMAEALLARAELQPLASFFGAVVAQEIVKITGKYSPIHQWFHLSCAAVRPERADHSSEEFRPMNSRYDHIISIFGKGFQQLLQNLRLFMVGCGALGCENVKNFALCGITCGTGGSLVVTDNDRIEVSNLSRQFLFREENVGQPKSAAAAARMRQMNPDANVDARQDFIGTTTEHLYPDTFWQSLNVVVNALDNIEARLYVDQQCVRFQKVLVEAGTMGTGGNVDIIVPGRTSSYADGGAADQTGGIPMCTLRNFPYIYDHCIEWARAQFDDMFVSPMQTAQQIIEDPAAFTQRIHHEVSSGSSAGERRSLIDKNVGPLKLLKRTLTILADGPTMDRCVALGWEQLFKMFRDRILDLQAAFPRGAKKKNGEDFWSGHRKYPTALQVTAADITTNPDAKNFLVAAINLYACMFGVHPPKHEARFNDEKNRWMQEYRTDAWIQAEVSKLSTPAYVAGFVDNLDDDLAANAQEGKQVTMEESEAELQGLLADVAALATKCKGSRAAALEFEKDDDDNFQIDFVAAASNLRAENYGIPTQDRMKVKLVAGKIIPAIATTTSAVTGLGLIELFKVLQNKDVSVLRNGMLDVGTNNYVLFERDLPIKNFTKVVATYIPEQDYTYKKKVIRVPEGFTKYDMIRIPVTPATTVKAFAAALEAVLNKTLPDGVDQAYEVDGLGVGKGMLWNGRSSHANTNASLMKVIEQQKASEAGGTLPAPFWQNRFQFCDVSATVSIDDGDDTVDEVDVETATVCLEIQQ
The test can be described thus: Leishmania donovani Ubiquitin Activating Enzyme (LdE1). It counts as functional. The note with it: 30 µM.

Test [3] deals with T2, Aspartate--tRNA(Asp/Asn) ligase (Mycobacterium tuberculosis (strain ATCC 25618 / H37Rv)) (UniProt P9WFW3).
T2 sequence (whole entry): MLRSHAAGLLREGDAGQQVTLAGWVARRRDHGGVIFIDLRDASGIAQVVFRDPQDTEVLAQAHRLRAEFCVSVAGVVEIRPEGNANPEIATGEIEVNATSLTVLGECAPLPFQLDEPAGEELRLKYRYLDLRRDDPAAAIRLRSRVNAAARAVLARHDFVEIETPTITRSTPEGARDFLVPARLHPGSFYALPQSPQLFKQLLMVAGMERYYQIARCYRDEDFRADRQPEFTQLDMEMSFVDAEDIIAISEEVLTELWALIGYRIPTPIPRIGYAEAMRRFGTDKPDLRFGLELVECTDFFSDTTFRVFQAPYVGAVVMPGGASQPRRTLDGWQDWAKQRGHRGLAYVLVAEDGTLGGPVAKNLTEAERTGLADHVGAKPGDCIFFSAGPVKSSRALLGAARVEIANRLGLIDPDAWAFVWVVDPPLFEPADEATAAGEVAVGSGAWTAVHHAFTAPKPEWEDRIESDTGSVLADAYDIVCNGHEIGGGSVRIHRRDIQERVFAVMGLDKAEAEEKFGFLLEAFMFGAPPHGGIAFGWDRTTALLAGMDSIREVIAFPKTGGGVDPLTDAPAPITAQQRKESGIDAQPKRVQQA
The test can be described thus: Assay for Asp RNA synthetase-1 from Mycobacterium tuberculosis. The note with it: 30 µM. It counts as functional.

Test [4] addresses AMP-activated protein kinase, AMPK (Homo sapiens) (UniProt P54646+O43741+P54619+Q9UGJ0+Q9Y478+Q13131+Q9UGI9). As to the kind of experiment: AMP-dependent Kinase enzyme assay. An in vitro enzyme assay that detects ADP turnover that is directly proportional to AMPK activity. This uses naive AMPK that is activated during the assay with MK-8722. The note with it: 30 µM. Type of test: functional.

Test [5] deals with Sialic acid-binding Ig-like lectin 9 (Homo sapiens) (UniProt Q9Y336). As to the kind of experiment: Hs-Siglec9 ALPHAscreen SOP 20170721. To be noted: 10 µM. Background: Alpha assays give light when donor and acceptor beads are brought close together.
The test system of test [6] is Trypanosoma cruzi. As to the kind of experiment: Trypanosoma cruzi phosphomannomutase and mannose-1-phosphate guanylyltransferase assay. It counts as functional. The note with it: 10 µM.
For test [7], the target named is T3, Arginase-2, mitochondrial (Homo sapiens) (UniProt P78540).
T3 sequence (whole entry): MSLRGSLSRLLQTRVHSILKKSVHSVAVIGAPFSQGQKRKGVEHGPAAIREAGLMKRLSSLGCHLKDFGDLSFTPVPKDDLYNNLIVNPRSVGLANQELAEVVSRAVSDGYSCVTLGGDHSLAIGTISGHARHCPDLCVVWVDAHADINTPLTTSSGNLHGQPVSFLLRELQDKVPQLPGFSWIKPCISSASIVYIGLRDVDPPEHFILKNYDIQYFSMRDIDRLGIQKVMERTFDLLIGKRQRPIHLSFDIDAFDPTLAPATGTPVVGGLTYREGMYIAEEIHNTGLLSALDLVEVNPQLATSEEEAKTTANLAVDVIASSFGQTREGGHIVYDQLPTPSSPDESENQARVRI
The test can be described thus: in vitro enzyme assay to detect the production of urea directly proportional to the activity of Arginase II. Note: in the data most compounds retested in dose-response had high values. Type of test: functional. To be noted: 33.3 µM.

For test [8], the target named is T4, Proteasome subunit beta (Trypanosoma cruzi) (UniProt O96673).
T4 sequence (whole entry): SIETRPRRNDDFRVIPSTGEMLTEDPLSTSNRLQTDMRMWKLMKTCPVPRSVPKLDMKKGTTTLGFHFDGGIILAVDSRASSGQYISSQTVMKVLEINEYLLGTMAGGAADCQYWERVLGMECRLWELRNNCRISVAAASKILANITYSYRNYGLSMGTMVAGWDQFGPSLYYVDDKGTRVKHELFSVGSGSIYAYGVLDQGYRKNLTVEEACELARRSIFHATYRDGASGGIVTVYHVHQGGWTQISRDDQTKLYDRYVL
As to the kind of experiment: Trypanosoma cruzi proteasome chymotrypsin-like activity (TcProtChymo) assay. Note: in the data most compounds retested in dose-response had high values. It counts as functional. To be noted: 9.37 µM.

The species entered for test [9] is Homo sapiens. As to the kind of experiment: To identify inhibition of the IFN signalling (Jak-Stat) pathway via expression of an eGFP reporter gene under the control of an IFN-stimulated response element (ISRE) containing MxA promoter. It counts as functional. To be noted: 30 µM. On the technique in general: In a reporter assay the amount or activity of a reporter protein is the signal.

In test [10] the target is Shiga toxin 2 (Escherichia coli O157:H7) (UniProt P09385+P09386). As to the kind of experiment: E. coli 0.157:H7 Shiga Toxin SOP - stx2 screening assay. Type of test: functional. The note with it: 30 µM.
In test [11] the target is T5, Tyrosyl-tRNA synthetase, putative (Trypanosoma cruzi (strain CL Brener)) (UniProt Q4DSP6).
T5 sequence (whole entry): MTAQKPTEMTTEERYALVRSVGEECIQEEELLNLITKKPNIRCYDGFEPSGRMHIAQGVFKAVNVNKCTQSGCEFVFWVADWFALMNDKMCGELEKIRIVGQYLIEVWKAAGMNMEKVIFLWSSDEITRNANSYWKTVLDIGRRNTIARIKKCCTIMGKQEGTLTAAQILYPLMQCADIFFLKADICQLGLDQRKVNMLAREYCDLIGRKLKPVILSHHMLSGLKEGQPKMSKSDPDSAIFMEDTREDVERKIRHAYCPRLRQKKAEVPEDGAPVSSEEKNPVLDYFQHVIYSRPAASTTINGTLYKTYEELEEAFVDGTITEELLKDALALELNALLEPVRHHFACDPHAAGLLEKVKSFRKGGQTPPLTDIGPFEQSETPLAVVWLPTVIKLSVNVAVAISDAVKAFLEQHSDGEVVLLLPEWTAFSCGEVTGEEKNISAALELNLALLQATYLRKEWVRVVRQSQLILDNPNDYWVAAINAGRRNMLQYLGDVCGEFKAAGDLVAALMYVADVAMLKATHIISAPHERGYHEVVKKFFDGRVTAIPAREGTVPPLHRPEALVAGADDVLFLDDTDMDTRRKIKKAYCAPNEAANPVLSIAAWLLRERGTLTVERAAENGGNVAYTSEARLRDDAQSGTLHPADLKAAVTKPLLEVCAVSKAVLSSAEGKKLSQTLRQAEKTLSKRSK
The test can be described thus: Trypanosoma cruzi tyrosyl tRNA synthetase (TcYRS) _High Tyrosine SOP. Note: in the data most compounds retested in dose-response had high values. Type of test: functional. The note with it: 30 µM.

In test [12] the target is T5, Tyrosyl-tRNA synthetase, putative (Trypanosoma cruzi (strain CL Brener)). The test can be described thus: Trypanosoma cruzi tyrosyl tRNA synthetase (TcYRS) SOP. It counts as functional. The note with it: 30 µM.
Test [13] addresses Chromo domain-containing protein 1 (Saccharomyces cerevisiae (strain ATCC 204508 / S288c) (Baker's yeast)) (UniProt P32657). The test can be described thus: ScCHD-1 Enzyme Inhibition Assay. Note: in the data most compounds retested in dose-response had high values. The note with it: 30 µM. It counts as functional.

Chain of Protein translocase subunit SecA (Escherichia coli (strain K12)) (P10408 whole entry): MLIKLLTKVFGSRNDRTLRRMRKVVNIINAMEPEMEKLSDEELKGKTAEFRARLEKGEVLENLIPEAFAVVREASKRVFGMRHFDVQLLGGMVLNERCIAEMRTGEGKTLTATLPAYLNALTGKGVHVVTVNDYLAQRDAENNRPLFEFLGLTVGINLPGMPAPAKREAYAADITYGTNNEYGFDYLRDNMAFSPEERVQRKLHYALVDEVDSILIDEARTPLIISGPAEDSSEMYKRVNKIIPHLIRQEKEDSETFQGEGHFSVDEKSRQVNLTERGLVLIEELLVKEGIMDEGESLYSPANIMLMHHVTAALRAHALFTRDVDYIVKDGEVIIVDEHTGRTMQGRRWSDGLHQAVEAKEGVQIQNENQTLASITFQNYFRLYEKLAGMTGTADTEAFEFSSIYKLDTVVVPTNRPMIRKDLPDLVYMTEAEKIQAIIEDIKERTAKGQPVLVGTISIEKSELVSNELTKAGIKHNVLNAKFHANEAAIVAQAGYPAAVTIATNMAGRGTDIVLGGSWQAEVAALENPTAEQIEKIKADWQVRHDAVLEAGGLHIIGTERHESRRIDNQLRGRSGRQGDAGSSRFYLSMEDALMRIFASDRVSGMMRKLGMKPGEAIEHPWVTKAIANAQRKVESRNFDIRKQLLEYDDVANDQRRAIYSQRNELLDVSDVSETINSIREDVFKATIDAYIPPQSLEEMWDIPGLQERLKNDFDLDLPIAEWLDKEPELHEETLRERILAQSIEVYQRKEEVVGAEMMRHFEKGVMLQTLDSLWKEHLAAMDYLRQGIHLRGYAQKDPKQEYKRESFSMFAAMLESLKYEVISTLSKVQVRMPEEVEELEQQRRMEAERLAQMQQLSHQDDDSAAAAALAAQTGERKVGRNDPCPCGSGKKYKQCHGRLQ
Chain of Chromo domain-containing protein 1 (Saccharomyces cerevisiae (strain ATCC 204508 / S288c) (Baker's yeast)) (P32657 whole entry, the tested form may be a part): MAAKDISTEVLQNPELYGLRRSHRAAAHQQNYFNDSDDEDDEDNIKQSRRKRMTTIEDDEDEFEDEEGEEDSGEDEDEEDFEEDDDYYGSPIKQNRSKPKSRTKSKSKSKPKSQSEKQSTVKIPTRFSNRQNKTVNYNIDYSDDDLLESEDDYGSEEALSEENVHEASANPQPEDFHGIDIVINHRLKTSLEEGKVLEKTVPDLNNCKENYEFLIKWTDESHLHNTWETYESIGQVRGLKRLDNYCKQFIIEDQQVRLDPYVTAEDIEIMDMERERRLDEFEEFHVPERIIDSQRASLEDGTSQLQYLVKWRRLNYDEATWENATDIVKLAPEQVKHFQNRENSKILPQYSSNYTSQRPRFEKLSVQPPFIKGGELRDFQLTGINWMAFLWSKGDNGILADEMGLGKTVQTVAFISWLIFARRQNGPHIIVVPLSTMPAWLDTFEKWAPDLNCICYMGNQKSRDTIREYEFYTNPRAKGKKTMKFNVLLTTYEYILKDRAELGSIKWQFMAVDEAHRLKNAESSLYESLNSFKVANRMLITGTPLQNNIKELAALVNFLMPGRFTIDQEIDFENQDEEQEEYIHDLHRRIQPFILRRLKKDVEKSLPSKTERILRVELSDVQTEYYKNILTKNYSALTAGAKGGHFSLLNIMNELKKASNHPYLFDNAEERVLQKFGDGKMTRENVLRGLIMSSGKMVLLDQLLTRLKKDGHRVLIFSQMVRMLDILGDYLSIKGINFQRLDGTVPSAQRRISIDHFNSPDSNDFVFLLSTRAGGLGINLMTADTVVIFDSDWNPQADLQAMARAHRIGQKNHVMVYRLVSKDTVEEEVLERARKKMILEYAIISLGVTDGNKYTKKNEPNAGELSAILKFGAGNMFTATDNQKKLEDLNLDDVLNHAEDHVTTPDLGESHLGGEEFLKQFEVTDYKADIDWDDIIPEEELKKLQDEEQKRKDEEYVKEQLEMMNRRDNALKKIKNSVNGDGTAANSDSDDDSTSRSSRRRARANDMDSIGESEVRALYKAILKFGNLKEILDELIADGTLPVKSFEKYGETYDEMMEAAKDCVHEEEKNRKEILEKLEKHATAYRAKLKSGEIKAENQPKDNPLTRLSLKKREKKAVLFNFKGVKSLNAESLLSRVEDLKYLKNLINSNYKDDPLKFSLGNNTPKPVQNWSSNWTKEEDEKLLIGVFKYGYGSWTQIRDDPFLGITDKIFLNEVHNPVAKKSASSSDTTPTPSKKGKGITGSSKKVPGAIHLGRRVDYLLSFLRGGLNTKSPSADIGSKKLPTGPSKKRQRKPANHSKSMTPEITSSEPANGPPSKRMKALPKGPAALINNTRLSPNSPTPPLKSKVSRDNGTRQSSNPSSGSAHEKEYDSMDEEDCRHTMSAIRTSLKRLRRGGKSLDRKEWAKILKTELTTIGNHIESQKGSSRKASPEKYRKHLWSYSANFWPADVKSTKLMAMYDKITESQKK
Chain of Sialic acid-binding Ig-like lectin 9 (Homo sapiens) (Q9Y336 whole entry): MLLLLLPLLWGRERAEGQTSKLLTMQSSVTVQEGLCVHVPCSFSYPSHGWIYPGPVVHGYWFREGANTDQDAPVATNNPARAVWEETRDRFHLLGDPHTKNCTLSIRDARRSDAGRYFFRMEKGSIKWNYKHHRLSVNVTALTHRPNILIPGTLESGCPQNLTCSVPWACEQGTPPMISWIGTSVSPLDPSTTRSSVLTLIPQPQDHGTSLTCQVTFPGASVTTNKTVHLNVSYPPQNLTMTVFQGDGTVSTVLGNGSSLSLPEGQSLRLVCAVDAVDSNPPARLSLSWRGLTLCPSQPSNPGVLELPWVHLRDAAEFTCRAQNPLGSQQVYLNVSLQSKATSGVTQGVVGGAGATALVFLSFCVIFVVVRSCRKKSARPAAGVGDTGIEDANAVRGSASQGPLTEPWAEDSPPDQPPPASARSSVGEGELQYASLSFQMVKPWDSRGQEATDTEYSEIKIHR

With `c1ccc(O[C@H]2CC[C@H]3[C@H]2OCCN3Cc2nccs2)nc1`, the Percent Effect is -1.17% in test [1]; -5.2% in [2]; 5.47% in test [3]; -3.9% in test [4]; 10.1% in test [5]; 7.57% in [6]. The Percent Effect in test [7] was -41.4%; in test [8] it was 13.6%; in test [9] it was 21%; in test [10], -14.7%; in [11] it was 3.23%; in test [12], 8.64%. Moreover, the Percent Effect in test [13] was -5.68%.
With `COc1cc(CNCC(O)c2ccc(F)c(F)c2)cc2c1OCO2` (stereo not given), the Percent Effect in test [1] is -2.52%; in test [2] it was 13.5%; in [3], 1.66%; in [4], 1.05%; in test [5] it was 3.77%; in [6], -6.41%. In addition, the Percent Effect in [7] is 0.185%; in [8], 18.1%; in [9] it was 17.8%; in test [10] it was -9.43%; in test [11], 7.92%; in test [12] it was 13.4%. Further, the Percent Effect in test [13] is -5.65%.
For `Cc1ccc(N2CCO[C@H]3CN(CC4CC4)C[C@H]32)nn1`, the Percent Effect is -4.5% in test [1]; 2.7% in test [2]; -6.1% in test [3]; 0.95% in test [4]; -5.02% in test [5]; 7.14% in test [6]. Also, the Percent Effect was -0.319% in [7]; 19.6% in test [8]; -33.8% in test [9]; 1.42% in test [10]; 1.08% in test [11]; 7.69% in [12]. Also, the Percent Effect in test [13] is 5.67%.
With `CN(C)C(=O)CN1C[C@@H]2CC[C@H](C1)N(C(=O)Cc1ccccc1Cl)C2`, the Percent Effect in [1] was -7.08%; in [2], -8.22%; in test [3] it was 1.5%; in [4] it was 3.48%; in [5], -0.0171%; in test [6], -5.16%. In addition, the Percent Effect was 0.798% in test [7]; 9.16% in test [8]; -4.89% in test [9]; -30.4% in [10]; 0% in test [11]; -23.5% in test [12]. The Percent Effect in test [13] is -1.84%.
For `O=C([C@H]1C[C@H]2OCC[C@H]2N(Cc2ccncc2)C1)N1CCCCO1`, the Percent Effect in test [1] is -5.42%; in test [2], 18.7%; in test [3], 0.349%; in [4], -3.96%; in [5], -0.793%; in [6], 5.6%. The Percent Effect in test [7] is -46.4%; in test [8], 15.9%; in [9], -2.86%; in [10], -11.8%; in [11], 8.33%; in test [12], 25%. In addition, the Percent Effect in test [13] was -6.46%.
